Screens deposited in PubChem by National Center for Advancing Translational Sciences (NCATS).
This is a sample that favours compounds with a hit; in the whole collection about 19% have one here.
DT40 TDP1 CPT: DT40-hTDP1 cell growth loss with CPT | chicken DT40 Tdp1-/-;hTDP1 cells + 20 nM CPT, ATP luminescence, 48 h | Potency, µM (highest dose often 46.2 µM), for inactives: at the highest dose activity change, negative = growth inhibition, usual class: inhibitors | 12% of 420,000 active; note: potency is the fitted concentration of half-maximal effect; nearly all actives have a fitted effect of over 55% in size
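Chicken DT40 Tdp1-/- cells stably complemented with human TDP1 were seeded at 400 cells/well in medium containing 20 nM camptothecin, exposed to pin-transferred compounds, and grown at 37 °C for at least 48 hr. Viability was read as ATP luminescence.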
IL-1B inflam inh: inflammasome signaling inhibition, IL-1 beta readout | AID 743279 | 4.7% of 360,000 active | THP-1 LPS/ATP IL-1B secretion, AlphaLISA, 16 h; active compounds read low | activity change, % at 57.5 µM; in the data active = activity change below about -50%; inconclusive = mostly about -30% to -49%
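THP-1 cells pretreated 1 hr with compounds (up to 57.5 uM final), then stimulated with LPS (250 ng/mL final) plus ATP (1.25 mM final); secreted IL-1B measured by AlphaLISA after 16 hr, decreased signal indicating inhibition.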
HT1080 IDH1KD tx: toxicity to HT-1080 IDH1 knockdown cells (counter line); Potency, µM (titrated, usually from 46.1 µM), for inactives: at the top dose activity, negative = toxicity, most hits filed as cytotoxic; HT-1080 IDH1 knockdown viability, ATP luminescence, 48 h; 2% of 360,000 active;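 note: potency is the fitted concentration of half-maximal effect; 0% = DMSO wells and -100% = cell-free medium wells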
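In this qHTS, HT-1080 cells depleted of IDH1 are exposed for 48 h at 37 °C to compound titrations. Toxicity is scored from CellTiter-Glo luminescence, with DMSO as full viability and medium alone as none.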
HT1080-NT tox: kills 2HG-producing HT-1080-NT fibrosarcoma cells. HT-1080-NT fibrosarcoma viability, CellTiter-Glo ATP luminescence, 48 h. AID 686970. 1.6% of 360,000 active. Potency, µM (series often up to 46.1 µM), without a hit: top-dose activity, negative = less viability, actives largely listed as cytotoxic;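 note: NT is the 2HG producing partner of a matched IDH1 knockdown line; potency is the fitted concentration of half-maximal effect; 0% = DMSO-treated cells and -100% = media-only wells without cells; nearly all actives have a fitted effect of over 55% in size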
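A 48-hour cytotoxicity screen used HT-1080-NT cells plated 2 hours before compound delivery. ATP-based CellTiter-Glo luminescence measured viability, normalized to DMSO and no-cell controls.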
DT40 TDP1 no CPT: qHTS for Inhibitors of human tyrosyl-DNA phosphodiesterase 1 (TDP1): qHTS in cells in absence of CPT. DT40 Tdp1-/- hTDP1 cells, no CPT, ATP luminescence, 48 h. Potency, µM (top dose mostly 46.2 µM), without a hit: top-dose activity change, negative = growth inhibition, actives largely listed as inhibitors. 15% of 420,000 active. AID 686978, 2013; note: potency is the fitted concentration of half-maximal effect; nearly all actives have a fitted effect of over 55% in size
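Stably hTDP1-transfected Tdp1-null chicken DT40 cells were treated with library compounds minus camptothecin and grown for at least 48 hr at 37 °C, after which cellular ATP was quantified by luminescence.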
The depositor's hits bear a star; ? = inconclusive; . = no result given. Unless noted, calls come from the whole dose curve; as a rule, active = well fitted curve in the direction sought with a large enough effect; inconclusive = small, poorly fitted or top-dose-only effect, or another doubt; inactive = no such curve, though single readings can be large; an effect the other way counts as inactive or inconclusive. Unless noted, % is set by controls: 0 for no effect and ±100 for the full control effect.

SMILES	DT40 TDP1 CPT	IL-1B inflam inh	HT1080 IDH1KD tx	HT1080-NT tox	DT40 TDP1 no CPT
CCOC(=O)COn1c(-n2nc(C)cc2C)nc2ccccc2c1=O	?	-21	-16%	-4%	26µM*
C=CCn1c(O)c(N=NC(=S)Nc2ccc(OC)c(Cl)c2)c2ccccc21	4.6µM*	-5	?	-25%	2.6µM*
CCN(C(=O)COC(=O)CCCOc1ccc(Cl)cc1C)c1c(N)n(Cc2ccccc2)c(=O)[nH]c1=O	15µM*	4	-3%	?	16µM*
Cc1cc2c(c(-c3nc4ccccc4s3)c1)OC(CNC(=O)CCc1cccnc1)C2 (stereo unspecified)	0.12µM*	.	.	.	0.13µM*
CCCn1c(N)c(N(CCOC)C(=O)COC(=O)COc2c(C)cc(C)cc2C)c(=O)[nH]c1=O	-9%	3	5%	1%	-29%
Cc1cc2nc(C3CCN(CC4COc5ccccc5O4)CC3)[nH]c2cc1C (stereo unspecified)	7.3µM*	?	?	15µM*	8.2µM*
CCCc1ccccc1OCCNC(=O)c1cc(=O)n(C)c(=O)n1C	2%	0	15%	2%	8%
CCC1=Nc2cc(C(=O)NCCCOC)ccc2Sc2ccccc21	1.5µM*	56	1µM*	0.65µM*	1.2µM*
COc1ccccc1CNc1nc(NC(C)C)nc2ccsc12	12µM*	-98*	?	?	12µM*
COc1cc(CN2CC(=O)N(c3ccc(C)c(C)c3)C2=S)cc(OC)c1OC	?	-6	-9%	2%	?
Cc1cccc(NC(=O)c2sc3nc(N)c(C#N)cc3c2N)c1	?	?	-4%	0%	?
Cc1cc(C(=O)Nc2ccc3ccccc3c2)c(C)o1	-19%	-23	-10%	-15%	?
CCOc1ccccc1OCC(=O)Nc1nnc(C)s1	-5%	-58*	-4%	-21%	-10%
Cc1ccc2nc(NC(=O)C3CCCN(S(=O)(=O)c4cccc5nsnc45)C3)sc2c1 (stereo unspecified)	?	-2	-8%	-1%	18µM*
COc1ccc(Cl)cc1CC1(C)C(=O)Nc2c(Cl)cccc21 (stereo unspecified)	?	51	?	-28%	23µM*
COc1cccc(/C=C2/C(=O)NN(c3ccc(F)cc3)C2=O)c1	?	-22	-29%	-28%	-19%
Cc1cc(NC(=O)CS(=O)(=O)Cc2ccccc2)no1	6%	27	14%	-2%	-19%
COc1ccccc1/C=N/Nc1nncc2ccccc12	-5%	-3	18%	12%	?
Cc1ccc(Oc2ncccc2C(=O)NCC(=O)O)cc1	4%	10	12%	-1%	-4%
COC(=O)C1=C(C)N(Cc2ccccc2)C(=NCCCCO)N[C@H]1c1cccc(C(F)(F)F)c1	23µM*	?	-1%	-18%	?
CCC(CO)Oc1cc(NCc2cccc(C)c2)c2ncn(C(C)C)c2c1 (stereo unspecified)	21µM*	18	-3%	9%	?
C[C@@H]1CN([C@@H](C)CO)C(=O)c2cc(Br)cnc2O[C@H]1CN(C)S(=O)(=O)c1ccccc1	-15%	4	3%	5%	-5%
COCCN(Cc1ccccc1)C(=O)c1cccc(S(=O)(=O)N2CCN(Cc3ccccc3)CC2)c1	?	-7	-20%	-16%	18µM*
C/C(=N\NC(=O)c1ccc(Cl)c(Cl)c1)c1ccccn1	0.41µM*	-103*	1.8µM*	?	0.52µM*
OC1(c2cccc(C(F)(F)F)c2)CCN(c2ncnc3c2[nH]c2ccccc23)CC1	23µM*	-24	?	23µM*	21µM*
SMILES	DT40 TDP1 CPT	IL-1B inflam inh	HT1080 IDH1KD tx	HT1080-NT tox	DT40 TDP1 no CPT
O=C(CC1SC(=Nc2ccccc2)N(CCc2ccccn2)C1=O)Nc1ccc(F)cc1 (stereo unspecified)	?	-9	?	?	?
CCN(c1ccccc1)S(=O)(=O)c1cccc(C(=O)NCC(c2ccc(OC)cc2)N2CCCCC2)c1 (stereo unspecified)	18µM*	-1	?	?	8.2µM*
CN1C(=O)C2(OCC(C)([N+](=O)[O-])CO2)c2ccccc21 (stereo unspecified)	-3%	45	4%	2%	-11%
Cc1ccsc1CN(Cc1ccco1)C(=O)c1ccc(Cl)cc1	16µM*	.	.	.	13µM*
CN(c1ccccc1)S(=O)(=O)c1ccc(C(=O)NNC(=O)c2ccccc2)cc1	-14%	12	-1%	2%	-24%
COc1ccccc1-c1nc(SCC(=O)Nc2cc(C)on2)c2c(=O)n(C)c(=O)n(C)c2n1	-25%	0	-2%	-5%	-25%
Cc1ccc(-n2ncc3c(NNC(=O)c4ccco4)ncnc32)cc1Cl	?	0	-30%	-26%	?
Cc1cc(C)c(NC(=O)CNC(=O)CN(C)Cc2ccc(Br)s2)c(C)c1	?	-2	6%	4%	?
O=C(NCCc1ccccc1)c1nnc(Cc2cccc(F)c2)o1	-12%	.	.	.	-23%
COc1ccc(C2=C/C(=C\c3ccccc3OC(C)=O)C(=O)O2)cc1	21µM*	-3	-1%	3%	15µM*
CC(=O)O[C@@H]1[C@@]2(C)O[C@H]2CC[C@]23O[C@H]2[C@H](OC3=O)C2=C(C)C(=O)O[C@@]21O	-16%	?	-17%	-2%	?
O=C(Cc1ccccc1F)NNC(=O)c1ccncc1	5%	-11	13%	0%	18%
CCc1nc(CN2CCOc3ccc(C(O)C4CCCCC4)cc3C2)c(C)[nH]1 (stereo unspecified)	?	.	.	.	18µM*
CC(=O)Oc1ccc(Cn2c(C)c(C(=O)NC3CC3)sc2=O)cc1	-26%	64	1%	0%	-21%
CCCCCOC(=O)Nc1nc(=O)n([C@@H]2O[C@H](C)[C@@H](O)[C@H]2O)cc1F	-10%	.	.	.	?
COCCNC(=O)c1cc2c(c(-c3cccc(C#Cc4ccc(OC)c(OC)c4)c3)n1)[C@@H](CCO)N(S(=O)C(C)(C)C)C2 (stereo partly specified)	?	-18	?	?	?
CC1(C)O[C@@H]2C[C@H]3[C@@H]4C[C@H](F)C5=CC(=O)C=C[C@]5(C)[C@@]4(F)[C@@H](O)C[C@]3(C)[C@]2(C(=O)CO)O1	?	-54*	?	65%	-10%
Cn1nc(NC(=O)CC23CC4CC(CC(C4)C2)C3)c2c(F)cccc21	-28%	6	-2%	2%	-21%
O=C1C2C(C(=O)N1/N=C/c1ccc([N+](=O)[O-])o1)C1C=CC2C12CC2 (stereo unspecified)	16µM*	-91*	?	?	23µM*
